Our source for the growth values is PubChem BioAssay (NCI).

Test systems include NCI-H23 lung; NCI-H226 lung; NCI-H322M lung; HOP-62 NSCLC; NCI-H460 lung; NCI-H522 lung; A549/ATCC NSCLC; 786-0 renal; COLO 205 colon; DU-145 prostate; K-562 leukemia; MALME-3M melanoma; MDA-MB-231 breast; RXF 393 renal; SF-268 CNS; SF-295 CNS; SF-539 CNS; UACC-257 melanoma; M14 melanoma.
Assay in all cases: NCI-60 one-dose screen, 48 h (100 = growth as untreated, 0 = no growth, -100 = all killed)
Settings in all cases: 10 µM unless noted

Compounds without any hit were thinned out: in the full panel of roughly 83,000, 20% have a hit.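 For each line, cells grew in 96-well plates with the test compound present at a single concentration for 48 hours.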 Unmarked numbers belong to inactive results. Calls of active or inactive are those of the source. The calls were made as follows: active = growth percent below 10; inactive = the rest.

In the case of `COc1ccc(Oc2nc(Nc3ccc(N4CCOCC4)cc3)ncc2NC(=O)Nc2cccc(OC)c2)cc1`, the growth with NCI-H23 lung is 72.2%; in the experiment with NCI-H226 lung it was 42.1%; with NCI-H322M lung it was 53.3%; in the experiment on HOP-62 NSCLC it was 64.7%; in the experiment on NCI-H460 lung it was 41.5%; with NCI-H522 lung it was 23.7%. In addition, the growth in the experiment on A549/ATCC NSCLC was 41.7%; in the experiment with 786-0 renal it was 80.7%; in the experiment on COLO 205 colon it was 17.8%; in the experiment on DU-145 prostate it was 47.5%; in the experiment on K-562 leukemia it was 57%; in the experiment on MALME-3M melanoma, 69.7%. Also, the growth in the experiment with MDA-MB-231 breast was 28.8%; in the experiment with RXF 393 renal, 39.4%; in the experiment on SF-268 CNS, 74.4%; in the experiment on SF-295 CNS it was 81.1%; in the experiment on SF-539 CNS, 28.3%; in the experiment on UACC-257 melanoma, 91.5%. In the experiment with M14 melanoma, the growth is 71.9%.

Consider `Nc1ccc(C2=NNC(=O)Cc3cc4c(cc32)OCCO4)cc1Cl`, for which the growth in the experiment with NCI-H23 lung is 20.9%; in the experiment on NCI-H226 lung, 68.5%; in the experiment with NCI-H322M lung it was 61.1%; in the experiment on HOP-62 NSCLC, 46%; in the experiment with NCI-H460 lung it was 10.6%; with NCI-H522 lung it was 11%. For the same molecule, the growth is 40.3% in the experiment with A549/ATCC NSCLC; 54.3% in the experiment with 786-0 renal; 26.9% in the experiment with COLO 205 colon; 67.5% with DU-145 prostate; 40.9% in the experiment with MALME-3M melanoma; 61.4% in the experiment with MDA-MB-231 breast. The growth in the experiment with RXF 393 renal is 49.9%; with SF-268 CNS, 59.7%; in the experiment on SF-295 CNS, 15.9%; in the experiment with SF-539 CNS, 49.4%; in the experiment on UACC-257 melanoma, 72.7%.

With `O=C1CCCN1C(O)CCN(Cc1ccccc1)Cc1ccc(Cl)cc1` (stereo not drawn), the growth in the experiment with NCI-H23 lung is 103%; in the experiment with NCI-H226 lung, 105%; with NCI-H322M lung it was 95.5%; with HOP-62 NSCLC, 104%; with NCI-H460 lung it was 105%; in the experiment with NCI-H522 lung, 93.3%. The growth was 103% in the experiment on A549/ATCC NSCLC; 95.7% in the experiment with 786-0 renal; 124% in the experiment with COLO 205 colon; 110% in the experiment on DU-145 prostate; 109% in the experiment with MALME-3M melanoma; 112% in the experiment on MDA-MB-231 breast. For the same molecule, the growth with RXF 393 renal is 123%; in the experiment with SF-268 CNS, 105%; in the experiment on SF-295 CNS, 94.2%; in the experiment with SF-539 CNS, 114%; in the experiment with UACC-257 melanoma, 106%; in the experiment on M14 melanoma, 99.9%.

Consider `COc1ccc(/C=C(\C#N)c2cc(OC)c(OC)c(OC)c2)cc1`, for which the growth in the experiment on NCI-H23 lung is 1.46% (active); in the experiment on NCI-H226 lung, -8.11% (active); in the experiment on NCI-H322M lung, 42.8%; with HOP-62 NSCLC it was 24.1%; in the experiment on NCI-H460 lung it was 7.57% (active); in the experiment with NCI-H522 lung, 5.56% (active). The growth in the experiment on A549/ATCC NSCLC is 20.8%; with 786-0 renal it was 18.2%; in the experiment on COLO 205 colon, -69.7% (active); in the experiment with DU-145 prostate, -1.75% (active); with MALME-3M melanoma, 69.1%; with MDA-MB-231 breast, 38.4%. Moreover, the growth in the experiment on RXF 393 renal was 48.7%; in the experiment with SF-268 CNS it was 27%; with SF-295 CNS, 14.1%; in the experiment with SF-539 CNS it was 8.76% (active); in the experiment with UACC-257 melanoma, 65.7%; in the experiment with M14 melanoma, 8.3% (active).

On to `N#CCCn1cnc2c(N)ncnc21`, for which the growth in the experiment with NCI-H23 lung was 101%; in the experiment on NCI-H226 lung, 95.9%; in the experiment with NCI-H322M lung it was 123%; in the experiment with HOP-62 NSCLC it was 94.6%; in the experiment on NCI-H460 lung, 108%; in the experiment on NCI-H522 lung, 97.7%. Moreover, the growth is 99.9% in the experiment with A549/ATCC NSCLC; 96.7% in the experiment with 786-0 renal; 120% in the experiment on COLO 205 colon; 108% in the experiment on DU-145 prostate; 125% in the experiment on MALME-3M melanoma; 94.2% with MDA-MB-231 breast. Also, the growth is 120% in the experiment on RXF 393 renal; 110% in the experiment on SF-268 CNS; 102% in the experiment with SF-295 CNS; 97.8% in the experiment with SF-539 CNS; 102% in the experiment with UACC-257 melanoma; 102% with M14 melanoma.

Regarding `c1ccc2c(N=NSc3ncnc4nc[nH]c34)c3ccccc3nc2c1`, the growth in the experiment with NCI-H23 lung was -8.68% (active); with NCI-H226 lung, -23% (active); in the experiment on NCI-H322M lung, 8.38% (active); in the experiment with HOP-62 NSCLC, -49.9% (active); with NCI-H460 lung it was 2.58% (active); in the experiment on NCI-H522 lung, -74.9% (active). For the same molecule, the growth in the experiment on A549/ATCC NSCLC was -24.4% (active); in the experiment with 786-0 renal it was -5.12% (active); in the experiment on COLO 205 colon it was -95.3% (active); with DU-145 prostate, 8.43% (active); in the experiment with MALME-3M melanoma, -17.9% (active); in the experiment with MDA-MB-231 breast, 5.25% (active). The growth was -20.8% (active) with RXF 393 renal; 3.15% (active) in the experiment on SF-268 CNS; 20.1% in the experiment with SF-295 CNS; 5.02% (active) in the experiment on SF-539 CNS; -13.9% (active) in the experiment with UACC-257 melanoma.

With `C=C(C)[C@@H]1CC[C@]2(C(=O)NS(=O)(=O)c3ccccc3)CC[C@]3(C)[C@H](CC[C@@H]4[C@@]5(C)CC[C@H](OC(=O)NS(=O)(=O)c6ccccc6)C(C)(C)[C@@H]5CC[C@]43C)[C@@H]12`, the growth is -9.55% (active) in the experiment with NCI-H23 lung; 30.9% in the experiment on NCI-H226 lung; 34.1% in the experiment with NCI-H322M lung; -13.4% (active) in the experiment on HOP-62 NSCLC; -53.8% (active) in the experiment with NCI-H460 lung; 16.7% with NCI-H522 lung. Moreover, the growth is 18.3% with A549/ATCC NSCLC; -43.5% (active) in the experiment with 786-0 renal; 31.8% in the experiment with COLO 205 colon; 43.3% with DU-145 prostate; 11.3% in the experiment on MALME-3M melanoma; 39.7% in the experiment with MDA-MB-231 breast. In addition, the growth is -25.9% (active) in the experiment on RXF 393 renal; 41.4% in the experiment with SF-268 CNS; 1.73% (active) with SF-295 CNS; -34.3% (active) in the experiment with SF-539 CNS; 27.8% with UACC-257 melanoma; 12.8% in the experiment with M14 melanoma.

Turning to `O=C(Cc1ccc([N+](=O)[O-])cc1)Oc1ccccc1`, the growth was 109% with NCI-H23 lung; 111% with NCI-H226 lung; 103% in the experiment on NCI-H322M lung; 102% in the experiment on HOP-62 NSCLC; 114% in the experiment with NCI-H460 lung; 97.2% in the experiment on NCI-H522 lung. The growth in the experiment with A549/ATCC NSCLC is 111%; with 786-0 renal it was 104%; in the experiment on COLO 205 colon it was 109%; with DU-145 prostate, 129%; in the experiment on K-562 leukemia it was 104%; in the experiment on MALME-3M melanoma, 146%. Further, the growth is 108% with MDA-MB-231 breast; 122% in the experiment with RXF 393 renal; 111% with SF-268 CNS; 121% in the experiment with SF-295 CNS; 105% with SF-539 CNS; 110% in the experiment on UACC-257 melanoma. Besides, the growth in the experiment with M14 melanoma was 106%.

For `COc1cccc(/C=N\Nc2ccc([N+](=O)[O-])cn2)c1O`, the growth in the experiment with NCI-H23 lung is 38%; in the experiment with NCI-H226 lung, 81.5%; in the experiment on NCI-H322M lung, 32%; in the experiment with HOP-62 NSCLC it was 46.4%; with NCI-H460 lung, 18%; with NCI-H522 lung, 12.7%. The growth with A549/ATCC NSCLC is 57%; with 786-0 renal, 64.5%; in the experiment with COLO 205 colon, 134%; with DU-145 prostate it was 51.6%; with K-562 leukemia it was 44.1%; in the experiment on MALME-3M melanoma, 60.9%. The growth was 42.4% in the experiment on MDA-MB-231 breast; 72.8% in the experiment on RXF 393 renal; 37.1% in the experiment on SF-268 CNS; 3.86% (active) in the experiment on SF-295 CNS; 50.6% in the experiment with SF-539 CNS; 16.2% in the experiment with UACC-257 melanoma. Further, the growth in the experiment on M14 melanoma was 38.8%.
